Results taken from PubChem BioAssay AID1159580 (chemical genetic matrix, 2015).
Values joined by “and” are separate entries in the source; they are usually repeats but may differ in a detail not shown here. Equal entries are not always repeated. Out of some 5,500 compounds screened, about 2,000 (36%) were called active. Roughly 18% stayed inconclusive and do not appear here. No stated cut-off is given here; in the data, active means normalized growth mostly below about 0.91 (no sharp cut-off); inconclusive means no clear call, values can overlap the other calls; inactive means mostly above about 0.92. Some of the results follow.

Experiment: chemical genetic growth profiling, strain panel (AID 1159580);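 further: tested at 20 µM; growth read once vehicle control cultures reached saturation at 30 °C; 1 = growth at the plate median or of vehicle wells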
Details: S. cerevisiae deletion strains, growth OD

Measured: normalized growth

NCCSSCCN
inactive: locus YAL013W, strain DEP1, stronger effect = lower value 1.01 | locus YAL021C, strain ccr4, stronger effect = lower value 0.998 | locus YAL026C, strain drs2, stronger effect = lower value 0.999 | locus YAL030W, strain snc1, stronger effect = lower value 0.994 | locus YAL040C, strain CLN3, stronger effect = lower value 1.02 | locus YBL061C, strain skt5, stronger effect = lower value 0.997 | locus YBR009C, strain hhf1, stronger effect = lower value 0.992 | locus YBR021W, strain FUR4, stronger effect = lower value 1.01 | locus YBR023C, strain chs3, stronger effect = lower value 0.991 | locus YBR171W, strain sec66, stronger effect = lower value 0.988 | locus YBR229C, strain ROT2, stronger effect = lower value 1 | locus YBR231C, strain swc5, stronger effect = lower value 0.994 | locus YBR279W, strain paf1, stronger effect = lower value 0.996 | locus YCL011C, strain gbp2, stronger effect = lower value 1 | locus YCL016C, strain dcc1, stronger effect = lower value 1 | locus YCL029C, strain bik1, stronger effect = lower value 1.03 | locus YCL061C, strain MRC1 (second series), stronger effect = lower value 1 | locus YCL069W, strain vba3, stronger effect = lower value 0.997 | locus YCR088W, strain abp1, stronger effect = lower value 0.991 | locus YDL005C, strain med2, stronger effect = lower value 0.988 | locus YDL035C, strain GPR1, stronger effect = lower value 1.01 | locus YDL040C, strain nat1, stronger effect = lower value 0.996 | locus YDL074C, strain BRE1, stronger effect = lower value 1.03 | locus YDL101C, strain DUN1, stronger effect = lower value 1.03 | locus YDL134C, strain PPH21, stronger effect = lower value 1.01 | locus YDL185W, strain tfp1, stronger effect = lower value 1 | locus YDL192W, strain arf1, stronger effect = lower value 1 | locus YDR001C, strain nth1, stronger effect = lower value 0.992 | locus YDR069C, strain doa4, stronger effect = lower value 0.983 | locus YDR101C, strain arx1, stronger effect = lower value 1.01 | locus YDR137W, strain rgp1, stronger effect = lower value 1.03 | locus YDR150W, strain NUM1, stronger effect = lower value 1.01 | locus YDR159W, strain sac3, stronger effect = lower value 1.01 | locus YDR162C, strain NBP2, stronger effect = lower value 1.01 | locus YDR195W, strain ref2 0.975 | locus YDR297W, strain sur2, stronger effect = lower value 1 | locus YDR318W, strain mcm21, stronger effect = lower value 1.01 | locus YDR334W, strain swr1, stronger effect = lower value 0.996 | locus YDR335W, strain msn5, stronger effect = lower value 0.991 | locus YDR388W, stronger effect = lower value 1.01 | locus YDR392W, strain spt3, stronger effect = lower value 1.01 | locus YDR502C, strain sam2, stronger effect = lower value 0.996 | locus YEL003W, strain gim4, stronger effect = lower value 0.994 | locus YEL037C, strain rad23, stronger effect = lower value 1 | locus YEL061C, strain CIN8 (second series), stronger effect = lower value 0.989 | locus YEL061C, strain CIN8, stronger effect = lower value 1 | locus YER002W, strain NOP16, stronger effect = lower value 1.02 | locus YER015W, strain faa2, stronger effect = lower value 1 | locus YER016W, strain bim1, stronger effect = lower value 0.992 | locus YER110C, stronger effect = lower value 1.01 | locus YER111C, strain swi4, stronger effect = lower value 0.989 | locus YER155C, strain BEM2 (second series), stronger effect = lower value 0.952 | locus YER155C, strain BEM2, stronger effect = lower value 1.01 | locus YER167W, strain BCK2, stronger effect = lower value 0.997 | locus YFR010W, strain ubp6, stronger effect = lower value 0.994 | locus YGL078C, strain dbp3, stronger effect = lower value 1 | locus YGL086W, strain mad1, stronger effect = lower value 0.985 | locus YGL167C, strain pmr1, stronger effect = lower value 0.993 | locus YGL173C, strain kem1, stronger effect = lower value 0.99 | locus YGL227W, strain vid30, stronger effect = lower value 0.99 | locus YGL240W, strain doc1, stronger effect = lower value 0.978 | locus YGL248W, strain PDE1, stronger effect = lower value 1 | locus YGL253W, strain hxk2, stronger effect = lower value 0.995 | locus YGR078C, strain PAC10, stronger effect = lower value 1.02 and 1 | locus YGR135W, strain pre9, stronger effect = lower value 0.997 | locus YGR229C, strain SMI1, stronger effect = lower value 0.982 | locus YGR252W, strain gcn5, stronger effect = lower value 0.918 | locus YHR013C, strain ard1, stronger effect = lower value 0.996 | locus YHR027C, strain rpn1, stronger effect = lower value 0.997 | locus YHR030C, strain SLT2, stronger effect = lower value 1 and 1.05 | locus YHR079C, strain IRE1 (second series), stronger effect = lower value 1.02 | locus YHR079C, strain IRE1, stronger effect = lower value 1.05 | locus YHR094C, strain hxt1, stronger effect = lower value 1.01 | locus YHR129C, strain ARP1, stronger effect = lower value 1.02 | locus YHR142W, strain chs7, stronger effect = lower value 1.01 | locus YHR200W, strain rpn10, stronger effect = lower value 1.01 | locus YIL066C, strain RNR3, stronger effect = lower value 1.02 | locus YIL073C, strain SPO22, stronger effect = lower value 1.02 | locus YIL125W, strain kgd1, stronger effect = lower value 0.996 | locus YIR030C, strain dcg1, stronger effect = lower value 1.01 | locus YJL092W, strain hpr5, stronger effect = lower value 1 | locus YJL095W, strain BCK1 (second series), stronger effect = lower value 0.989 | locus YJL095W, strain BCK1, stronger effect = lower value 1.04 and 1.06 | locus YJL115W, strain asf1, stronger effect = lower value 0.988 | locus YJL129C, strain trk1, stronger effect = lower value 0.986 | locus YJL134W, strain LCB3, stronger effect = lower value 1 | locus YJL154C, strain vps35, stronger effect = lower value 0.993 | locus YJL164C, strain tpk1, stronger effect = lower value 1.01 | locus YJL166W, strain qcr8, stronger effect = lower value 0.989 | locus YJL168C, strain set2, stronger effect = lower value 1.01 | locus YJL187C, strain SWE1 (second series), stronger effect = lower value 1.03 | locus YJL187C, strain SWE1, stronger effect = lower value 0.993 | locus YJR043C, strain POL32, stronger effect = lower value 1.03 | locus YJR066W, strain TOR1, stronger effect = lower value 0.918 | locus YJR075W, strain HOC1, stronger effect = lower value 1.01
